{
  "source": "PubChem BioAssay (NCI)",
  "note": "Compounds without any hit were thinned out: in the full panel of roughly 83,000, 20% have a hit.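 Compound tested at a single concentration for 48 hours in 96-well plates; a percent growth value below 10 was scored as active.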 A number with no mark means an inactive call. Active and inactive are the calls of the source.",
  "data": [
    {"system": "MDA-MB-468 breast", "experiment": "NCI-60 one-dose screen, 48 h (100 = growth as untreated, 0 = no growth, -100 = all killed)", "conditions": "10 µM unless noted", "values": [
      {"smiles": "Cc1ccccc1Nc1nc(SC(C)C)nc(-c2ccccc2)c1C#N", "growth": "74.8%"},
      {"smiles": "COc1ccccc1CNCCCN1C(=O)c2ccc3c4c(ccc(c24)C1=O)C(=O)N(CCCNCCCCN)C3=O", "growth": "-55.7% (active)"},
      {"smiles": "CC(=O)Nc1cscc1NC(C)=O", "growth": "95.1%"},
      {"smiles": "O=C1CSC(c2ccccc2O)N1c1nnc(Cn2ccnc2)o1", "note": "(stereo not given)", "growth": "59.1%"},
      {"smiles": "Cc1noc(C)c1CSc1ccccc1C(=O)N1CCN(c2cccc(C(F)(F)F)c2)CC1", "growth": "38.1%"},
      {"smiles": "CC(=O)n1c(/C(C#N)=C/c2ccc(N(C)C)cc2)cc2ccccc21", "growth": "14.2%"},
      {"smiles": "O=C(CCN1C(=O)/C(=C/c2ccccc2)SC1=S)N1CCOCC1", "growth": "51.9%"},
      {"smiles": "Cc1ccc2c(c1)C(=O)C(c1c(-c3[nH]c(=O)c4ccc(C)cc4c3O)c(O)c3ccccc3c1O)=NC2=O", "growth": "-23.1% (active)"},
      {"smiles": "Nc1c(C(=O)Nc2c(Cl)cccc2Cl)sc2nc3c(cc12)CCCCC3", "growth": "32.1%"},
      {"smiles": "COc1cccc2c1c1nc3cc(C)c(C)cc3nc1n2CCN(C)C", "growth": "-8.02% (active)"},
      {"smiles": "O=C1OC(c2ccccc2)C(O)=C1c1ccccc1", "note": "(stereo not given)", "growth": "108%"},
      {"smiles": "O=C(CSc1nnnn1-c1ccccc1)Nc1ccc(Oc2ccccc2)cc1", "growth": "115%"},
      {"smiles": "CCC(C)C1CCC(O)CC1", "note": "(stereo not given)", "growth": "101%"},
      {"smiles": "COc1ccc2c(CCCC(c3ccccc3)c3ccccc3)c3[n+](cc2c1OC)CCc1cc2c(cc1-3)OCO2", "growth": "-73% (active)"},
      {"smiles": "CC(C)n1c(/C=C/[C@@H](O)C[C@@H](O)CC(=O)O)c(-c2ccc(F)cc2)c2ccccc21", "growth": "81.7%"},
      {"smiles": "CCOC(=O)CNC(=O)Nc1ccc(Oc2ccc(NC(=O)NCC(=O)OCC)cc2)cc1", "growth": "99.5%"},
      {"smiles": "COc1ccc2nc3ccccc3c(NCCNCCO)c2c1", "growth": "-72.9% (active)"},
      {"smiles": "CC(C)(C)C1=CC(=O)C(C(C)(C)C)=CC1=O", "growth": "96.7%"},
      {"smiles": "CCN(CC)CCCNc1cccc2c(C)cc(OC)nc12", "growth": "74.8%"},
      {"smiles": "NC(Cc1ccc(O)cc1)C(=O)N/N=C/c1ccccc1O", "note": "(stereo not given)", "growth": "108%"},
      {"smiles": "CCc1c(C)c2cc(-n3c(-c4ccc(OC)cc4)csc3=N)c(O)c(C)c2oc1=O", "growth": "17%"},
      {"smiles": "CC(=O)NCCSC(=O)C(=O)SCCNC(C)=O", "growth": "103%"},
      {"smiles": "CSc1nc(-c2cccc(NC(=O)CCl)c2)c(C#N)c(=O)n1C", "growth": "-4.77% (active)"},
      {"smiles": "Cn1c(-c2nonc2NC(=O)c2ccc(F)cc2)nc2ccccc21", "growth": "99.5%"},
      {"smiles": "Nc1ccc(C(=O)Nc2cccc(C(=O)Nc3ccc4c(O)c(N=Nc5ccc(N=Nc6ccc(S(=O)(=O)O)cc6)cc5)c(S(=O)(=O)O)cc4c3)c2)cc1", "growth": "100%"},
      {"smiles": "O=C(O)c1cn(C2CC2)c2cc(N3CCN(C(=O)c4cc(-c5ccc(Cl)cc5)nc5ccccc45)CC3)c(F)cc2c1=O", "growth": "99%"},
      {"smiles": "CC1Cc2ccccc2N1NC(=O)c1ccc(Cl)c(S(N)(=O)=O)c1", "note": "(stereo not given)", "growth": "94.8%"},
      {"smiles": "O=C(Cc1ccc(NC(=O)c2cccc(Cl)c2)cc1)NCc1ccccc1", "growth": "39%"},
      {"smiles": "Cc1cc(N2CCN(C)CC2)nc(N(CCNc2ccnc3cc(Cl)ccc23)Cc2ccco2)n1", "growth": "37.5%"},
      {"smiles": "Oc1ccc(-c2nnc3c4[nH]ccc4ncn23)cc1", "growth": "117%"},
      {"smiles": "C[C@]12C=CC(=O)C=C1[C@@H](F)C[C@@H]1[C@@H]2[C@@H](O)C[C@@]2(C)[C@H]1CC[C@]2(O)C(=O)CO", "growth": "123%"},
      {"smiles": "CCCC(=O)NC(c1cccnc1)c1cc(C(C)(C)C)c2cccnc2c1O", "note": "(stereo not given)", "growth": "-20.4% (active)"},
      {"smiles": "COc1cc(-c2nc(NC(C)=O)sc2-c2ccnc(NCCNS(=O)(=O)c3ccccc3)n2)ccc1Cl", "growth": "20.8%"},
      {"smiles": "Cc1ccc(NC(=S)N2CCOCC2)cc1C", "growth": "83.5%"},
      {"smiles": "S=c1[nH]nc(Cc2ccccc2)c(=S)[nH]1", "growth": "94.7%"},
      {"smiles": "Oc1ccc2ccccc2c1C1NN=C(c2ccccc2)S1", "note": "(stereo not given)", "growth": "3.89% (active)"},
      {"smiles": "Cc1ccc2c(n1)C(=O)C(Cl)=C(Nc1ccc(C(=O)OC(C)(C)C)cc1)C2=O", "growth": "-50.3% [9.25 µM] (active)"},
      {"smiles": "Oc1ccc(Cl)cc1-c1cc(-c2ccccc2Cl)[nH]n1", "growth": "3.92% (active)"},
      {"smiles": "COc1ccc(S(=O)(=O)n2ccc(-c3ccc4c(c3)CCC(C)(C)O4)n2)cc1OC", "growth": "28.4%"},
      {"smiles": "COc1cc(OC)c(/C=C/c2c3ccccc3cc[n+]2C)c(OC)c1", "growth": "-26.5% (active)"}
    ]}
  ]
}
